From PubChem BioAssay (NCI) come the findings set out here.

Among the test systems are NCI-H226 lung; NCI-H322M lung; HOP-62 NSCLC; NCI-H460 lung; HOP-92 NSCLC; A549/ATCC NSCLC; 786-0 renal; COLO 205 colon; DU-145 prostate; K-562 leukemia; MALME-3M melanoma; MDA-MB-231 breast; RXF 393 renal; SF-268 CNS; SF-295 CNS; SF-539 CNS; UACC-257 melanoma; M14 melanoma; NCI-H522 lung.
Holding throughout (test): NCI-60 one-dose screen, 48 h (100 = growth as untreated, 0 = no growth, -100 = all killed)
Holding throughout (conditions): 10 µM unless noted

This is part of a sample that, as a whole, favours compounds with a hit. Of some 83,000 tested, about 20% had one in any assay.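 Assay: single dose, 48 h. Readout: percent growth (0 = no net growth; negative = cell death). Active: <10.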 Unmarked numbers belong to inactive results. Activity calls are given as the source filed them.

With `COc1ccccc1NC(=O)N/N=C/c1c[nH]c2ccccc12`, the growth was 19% in the assay on NCI-H226 lung; 49.4% in the assay on NCI-H322M lung; 47.6% in the assay on HOP-62 NSCLC; 14.1% in the assay with NCI-H460 lung; 47.7% with HOP-92 NSCLC; 30.5% with A549/ATCC NSCLC. The growth was 14.9% with 786-0 renal; 4.3% (active) in the assay with COLO 205 colon; 17.6% in the assay with DU-145 prostate; 15.4% in the assay on K-562 leukemia; 54.6% in the assay on MALME-3M melanoma; 52.3% with MDA-MB-231 breast. Besides, the growth in the assay with RXF 393 renal was -38.7% (active); in the assay with SF-268 CNS, 30.9%; in the assay with SF-295 CNS, -14.5% (active); in the assay with SF-539 CNS it was -11.4% (active); with UACC-257 melanoma, 54.6%; in the assay on M14 melanoma, 14.8%.

`COc1ccc(-c2cc(C)nc3[nH]c(=O)sc23)cc1`: the growth with NCI-H226 lung was 36.3%; in the assay on NCI-H322M lung, 68.4%; with HOP-62 NSCLC it was 44.9%; in the assay on NCI-H460 lung, 52.4%; in the assay with HOP-92 NSCLC it was 16.3%; in the assay on NCI-H522 lung, 61.8%. The growth in the assay with 786-0 renal is 0.453% (active); in the assay on COLO 205 colon, 119%; in the assay on DU-145 prostate it was 67.3%; with K-562 leukemia, 62.5%; in the assay with MALME-3M melanoma, 95.2%; in the assay with MDA-MB-231 breast it was 34.6%. The growth is 57% in the assay with RXF 393 renal; 69.4% in the assay with SF-268 CNS; 45.7% with SF-295 CNS; 49.5% in the assay on SF-539 CNS; 95.3% in the assay on UACC-257 melanoma; 98.5% with M14 melanoma.

For the compound `Cn1cc(-c2cc(N)n3nc(-c4c[nH]c5ccccc45)cc3n2)c2ccccc21`, the growth in the assay on NCI-H226 lung is -38.6% (active); in the assay on NCI-H322M lung, -80% (active); in the assay on HOP-62 NSCLC, -85.4% (active); in the assay with NCI-H460 lung, -66.6% (active); in the assay with HOP-92 NSCLC, -59.5% (active); in the assay with NCI-H522 lung it was -85.1% (active). In addition, the growth in the assay on A549/ATCC NSCLC is -75.2% (active); in the assay with 786-0 renal, -81.6% (active); with COLO 205 colon, -88.6% (active); in the assay on DU-145 prostate it was -89.1% (active); in the assay with K-562 leukemia, 11.4%; in the assay with MALME-3M melanoma, -94.8% (active). Further, the growth in the assay with MDA-MB-231 breast is -89.8% (active); in the assay with RXF 393 renal, -72.5% (active); in the assay with SF-268 CNS it was -51.3% (active); in the assay on SF-295 CNS, -90.3% (active); in the assay on SF-539 CNS, -99.5% (active); in the assay with UACC-257 melanoma, -92% (active). Besides, the growth in the assay with M14 melanoma is -81.5% (active).

As to `CC1=C(C(=O)Nc2ccccc2)C(c2cccc(Cl)c2Cl)n2c(nc3ccccc32)N1` (stereo unspecified), the growth was 70.5% in the assay on NCI-H226 lung; 60.3% in the assay on NCI-H322M lung; 88.6% with HOP-62 NSCLC; 25.7% in the assay on NCI-H460 lung; 40.6% in the assay with HOP-92 NSCLC; 33.2% with A549/ATCC NSCLC. For the same compound, the growth was 53.4% in the assay with 786-0 renal; 63.9% in the assay with COLO 205 colon; 71.1% in the assay with DU-145 prostate; 26.5% with K-562 leukemia; 71.4% with MALME-3M melanoma; 71.4% in the assay with MDA-MB-231 breast. In addition, the growth in the assay with RXF 393 renal is 34.5%; in the assay on SF-268 CNS it was 42.5%; with SF-295 CNS it was 47.1%; in the assay on SF-539 CNS it was 71.4%; in the assay on UACC-257 melanoma, 60.8%; in the assay with M14 melanoma it was 48.8%.

In the case of `Cn1cc(-c2cc3nc(-c4c[nH]c5ccccc45)cc(N)n3n2)c2ccccc21`, the growth in the assay on NCI-H226 lung is 5.22% (active); in the assay with NCI-H322M lung it was 19.4%; in the assay with NCI-H460 lung, -75.5% (active); with HOP-92 NSCLC, -29.4% (active); in the assay on NCI-H522 lung, -65.5% (active); with A549/ATCC NSCLC, -81.7% (active). Moreover, the growth in the assay with 786-0 renal is -90.6% (active); in the assay with COLO 205 colon, -88.8% (active); in the assay on DU-145 prostate it was 11.6%; in the assay with K-562 leukemia it was -7.67% (active); with MALME-3M melanoma, -92.8% (active); in the assay on MDA-MB-231 breast, -93.2% (active). Further, the growth was 82.7% in the assay with RXF 393 renal; 77.1% in the assay with SF-268 CNS; -61.2% (active) in the assay on SF-295 CNS; -97.4% (active) in the assay on SF-539 CNS; -88.4% (active) with UACC-257 melanoma; -60.5% (active) in the assay with M14 melanoma.

As for `O=C1Nc2cc(-c3ccc(NS(=O)(=O)c4ccc(F)c(Cl)c4)cc3)ccc2/C1=C/c1ccc[nH]1`, the growth in the assay with NCI-H226 lung was 37%; in the assay on NCI-H322M lung it was 26.4%; in the assay on HOP-62 NSCLC it was 27.2%; with NCI-H460 lung, -10.6% (active); with HOP-92 NSCLC, 37.2%; in the assay on A549/ATCC NSCLC, 3.71% (active). Moreover, the growth is 35.6% with 786-0 renal; 35.4% in the assay on COLO 205 colon; 20% in the assay on DU-145 prostate; 17.3% in the assay on K-562 leukemia; 50.3% in the assay on MALME-3M melanoma; -6.71% (active) in the assay on MDA-MB-231 breast. For the same compound, the growth with RXF 393 renal was 29.5%; with SF-268 CNS, 60.1%; with SF-295 CNS, 53.6%; in the assay with SF-539 CNS, -34.8% (active); in the assay on UACC-257 melanoma, 29.7%; in the assay with M14 melanoma, 48.4%.

On to `Cc1nc(N)ncc1-c1ccc2ncnc(N3CCc4cc(F)c(Cl)cc43)c2c1`, for which the growth was 73.7% in the assay with NCI-H226 lung; 28.7% in the assay with NCI-H322M lung; 76.7% in the assay with NCI-H460 lung; 13.6% in the assay with HOP-92 NSCLC; 68.2% with NCI-H522 lung; 56.2% in the assay with A549/ATCC NSCLC. Besides, the growth with 786-0 renal is 39.1%; in the assay on COLO 205 colon, 81.5%; with DU-145 prostate it was 47.3%; with K-562 leukemia, 61.7%; with MALME-3M melanoma it was 91.9%; in the assay with MDA-MB-231 breast, 35.3%. In addition, the growth with RXF 393 renal is 14.6%; in the assay with SF-268 CNS, 45.9%; with SF-295 CNS it was 84.9%; in the assay with SF-539 CNS, 67%; in the assay with UACC-257 melanoma, 105%; with M14 melanoma it was 102%.

For the compound `OC(c1ccccc1)(c1ccccc1)C1CCN(c2ccc3nnc(Cl)n3n2)CC1`, the growth in the assay on NCI-H226 lung is 11.2%; in the assay on NCI-H322M lung, 74.1%; with HOP-62 NSCLC, 63.7%; in the assay with NCI-H460 lung, 19.8%; with HOP-92 NSCLC, 19.7%; with NCI-H522 lung it was -60.4% (active). Also, the growth was 36.3% in the assay on A549/ATCC NSCLC; 41.8% in the assay with 786-0 renal; -29.4% (active) in the assay on COLO 205 colon; 54.6% in the assay with DU-145 prostate; 10.7% with K-562 leukemia; 26.8% in the assay on MALME-3M melanoma. For the same compound, the growth was 68% in the assay with MDA-MB-231 breast; 32.8% in the assay on RXF 393 renal; 63.7% with SF-268 CNS; 19% in the assay on SF-295 CNS; 51.8% in the assay with SF-539 CNS; 72.9% with UACC-257 melanoma. The growth in the assay on M14 melanoma is 39.2%.
